In all, about 16,000 sequences were measured (“rpm ratio (pull-down/input)”: median about 0.94, highest 2% from about 1.7 on). This excerpt belongs to a sample that is enriched for the highest values.

The target of this assay is T1, MBP-FoxP1dN (Mus musculus, UniProt P58462 326-579).
T1 sequence: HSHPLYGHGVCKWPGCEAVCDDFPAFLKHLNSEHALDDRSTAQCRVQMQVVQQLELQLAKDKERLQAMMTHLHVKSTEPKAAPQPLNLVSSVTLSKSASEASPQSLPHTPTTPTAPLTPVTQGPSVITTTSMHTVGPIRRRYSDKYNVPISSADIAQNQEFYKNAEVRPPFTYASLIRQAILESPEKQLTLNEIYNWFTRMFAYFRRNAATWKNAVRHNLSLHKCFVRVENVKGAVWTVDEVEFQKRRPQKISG
In words: PD-seq (MBP pull-down with sequencing); 20 mM Tris-HCl pH 7.5, 100 mM NaCl, 1.5 mM MgCl2, 0.4 uM protein, 0.1 uM dsDNA library, 30 min, room temperature, amylose pull-down; high values mean tight binding. The conditions noted are these: protein: recombinant; tags: His6-MBP; chain copies: 2; dsDNA, one strand shown. Put shortly:
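His6-MBP-tagged mouse FoxP3 or FoxP1 fragment lacking the N-terminus, expressed in E. coli, was mixed at 0.4 µM with 0.1 µM Klenow-filled double-stranded degenerate DNA library. Incubation was 30 min at room temperature in Tris pH 7.5 buffer with NaCl and MgCl2. Complexes were caught on amylose resin and washed three times; DNA was released with proteinase K, PCR-barcoded and Illumina-sequenced. Binding is reads-per-million enrichment, pull-down over input, with replicates pooled.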
With “GATGATTGTTCTCCCAGCTGATGAATTCTTCGTGTCGAGTAAACAAATTTTCCTAATCTTTCTGTTCAAGCGCCATCTAC”, the binding signal was 0.867 RPM ratio (pull-down/input).

For the sequence “GATGATTGTTCTCCCAGCTGATGAATTCTCGCGCTCGAGTAAACAAATTTTCCTAATCTTTCTGTTCAAGCGCCATCTAC”, the binding signal is 0.835 RPM ratio (pull-down/input).

For “GATGATTGTTCTCCCAGCTGATGAATTGTTAGTATCGAGTAAACAAATTTTCCTAATCTTTCTGTTCAAGCGCCATCTAC”, the binding signal is 1.76 RPM ratio (pull-down/input).

On to “GATGATTGTTCTCCCAGCTGATGAATTATTCTTTTCGAGTAAACAAATTTTCCTAATCTTTCTGTTCAAGCGCCATCTAC”, for which the binding signal was 1.17 RPM ratio (pull-down/input).

With “GATGATTGTTCTCCCAGCTGATGAATTCATCGGATCGAGTAAACAAATTTTCCTAATCTTTCTGTTCAAGCGCCATCTAC”, the binding signal was 0.838 RPM ratio (pull-down/input).

For the sequence “GATGATTGTTCTCCCAGCTGATGAATTGACCTTCTCGAGTAAACAAATTTTCCTAATCTTTCTGTTCAAGCGCCATCTAC”, the binding signal was 0.921 RPM ratio (pull-down/input).

Take “GATGATTGTTCTCCCAGCTGATGAATTTTGTGTGTCGAGTAAACAAATTTTCCTAATCTTTCTGTTCAAGCGCCATCTAC”: the binding signal is 1.48 RPM ratio (pull-down/input).

On to “GATGATTGTTCTCCCAGCTGATGAATTCTTCATGTCGAGTAAACAAATTTTCCTAATCTTTCTGTTCAAGCGCCATCTAC”, for which the binding signal is 0.907 RPM ratio (pull-down/input).

Consider “GATGATTGTTCTCCCAGCTGATGAATTGGTGGTGTCGAGTAAACAAATTTTCCTAATCTTTCTGTTCAAGCGCCATCTAC”, for which the binding signal is 0.948 RPM ratio (pull-down/input).

For the sequence “GATGATTGTTCTCCCAGCTGATGAATTCTATTGATCGAGTAAACAAATTTTCCTAATCTTTCTGTTCAAGCGCCATCTAC”, the binding signal is 2.09 RPM ratio (pull-down/input).

In the case of “GATGATTGTTCTCCCAGCTGATGAATTGTTTCCCTCGAGTAAACAAATTTTCCTAATCTTTCTGTTCAAGCGCCATCTAC”, the binding signal was 1.41 RPM ratio (pull-down/input).

As for “GATGATTGTTCTCCCAGCTGATGAATTTAGTAAATCGAGTAAACAAATTTTCCTAATCTTTCTGTTCAAGCGCCATCTAC”, the binding signal is 1.58 RPM ratio (pull-down/input).

Regarding “GATGATTGTTCTCCCAGCTGATGAATTGTGTGCCTCGAGTAAACAAATTTTCCTAATCTTTCTGTTCAAGCGCCATCTAC”, the binding signal is 1.14 RPM ratio (pull-down/input).

For the sequence “GATGATTGTTCTCCCAGCTGATGAATTATAGTAGTCGAGTAAACAAATTTTCCTAATCTTTCTGTTCAAGCGCCATCTAC”, the binding signal is 0.985 RPM ratio (pull-down/input).

Regarding “GATGATTGTTCTCCCAGCTGATGAATTCTCTCTTTCGAGTAAACAAATTTTCCTAATCTTTCTGTTCAAGCGCCATCTAC”, the binding signal is 0.917 RPM ratio (pull-down/input).

For the sequence “GATGATTGTTCTCCCAGCTGATGAATTGGCTATGTCGAGTAAACAAATTTTCCTAATCTTTCTGTTCAAGCGCCATCTAC”, the binding signal is 0.854 RPM ratio (pull-down/input).

With “GATGATTGTTCTCCCAGCTGATGAATTGTATACGTCGAGTAAACAAATTTTCCTAATCTTTCTGTTCAAGCGCCATCTAC”, the binding signal was 1.82 RPM ratio (pull-down/input).

“GATGATTGTTCTCCCAGCTGATGAATTGGCGCTATCGAGTAAACAAATTTTCCTAATCTTTCTGTTCAAGCGCCATCTAC”: the binding signal was 0.954 RPM ratio (pull-down/input).

Regarding “GATGATTGTTCTCCCAGCTGATGAATTAACATCGTCGAGTAAACAAATTTTCCTAATCTTTCTGTTCAAGCGCCATCTAC”, the binding signal is 0.998 RPM ratio (pull-down/input).

On to “GATGATTGTTCTCCCAGCTGATGAATTTCCTATATCGAGTAAACAAATTTTCCTAATCTTTCTGTTCAAGCGCCATCTAC”, for which the binding signal is 0.903 RPM ratio (pull-down/input).

With “GATGATTGTTCTCCCAGCTGATGAATTTTGTTGGTCGAGTAAACAAATTTTCCTAATCTTTCTGTTCAAGCGCCATCTAC”, the binding signal is 2.26 RPM ratio (pull-down/input).

As for “GATGATTGTTCTCCCAGCTGATGAATTGTTTCTTTCGAGTAAACAAATTTTCCTAATCTTTCTGTTCAAGCGCCATCTAC”, the binding signal was 1.58 RPM ratio (pull-down/input).

As to “GATGATTGTTCTCCCAGCTGATGAATTGATGTGTTCGAGTAAACAAATTTTCCTAATCTTTCTGTTCAAGCGCCATCTAC”, the binding signal was 1.5 RPM ratio (pull-down/input).

In the case of “GATGATTGTTCTCCCAGCTGATGAATTAGGTTCATCGAGTAAACAAATTTTCCTAATCTTTCTGTTCAAGCGCCATCTAC”, the binding signal is 0.921 RPM ratio (pull-down/input).

Take “GATGATTGTTCTCCCAGCTGATGAATTCTGGGCTTCGAGTAAACAAATTTTCCTAATCTTTCTGTTCAAGCGCCATCTAC”: the binding signal is 0.843 RPM ratio (pull-down/input).

On to “GATGATTGTTCTCCCAGCTGATGAATTATCGTCGTCGAGTAAACAAATTTTCCTAATCTTTCTGTTCAAGCGCCATCTAC”, for which the binding signal is 0.884 RPM ratio (pull-down/input).

As for “GATGATTGTTCTCCCAGCTGATGAATTGTGCTGCTCGAGTAAACAAATTTTCCTAATCTTTCTGTTCAAGCGCCATCTAC”, the binding signal was 0.988 RPM ratio (pull-down/input).

In the case of “GATGATTGTTCTCCCAGCTGATGAATTTTGTATATCGAGTAAACAAATTTTCCTAATCTTTCTGTTCAAGCGCCATCTAC”, the binding signal was 2.33 RPM ratio (pull-down/input).

Turning to “GATGATTGTTCTCCCAGCTGATGAATTATATCTATCGAGTAAACAAATTTTCCTAATCTTTCTGTTCAAGCGCCATCTAC”, the binding signal was 0.985 RPM ratio (pull-down/input).

Take “GATGATTGTTCTCCCAGCTGATGAATTGGTTTGGTCGAGTAAACAAATTTTCCTAATCTTTCTGTTCAAGCGCCATCTAC”: the binding signal is 0.947 RPM ratio (pull-down/input).

In the case of “GATGATTGTTCTCCCAGCTGATGAATTATTCTGATCGAGTAAACAAATTTTCCTAATCTTTCTGTTCAAGCGCCATCTAC”, the binding signal is 0.97 RPM ratio (pull-down/input).

For “GATGATTGTTCTCCCAGCTGATGAATTTATGTAATCGAGTAAACAAATTTTCCTAATCTTTCTGTTCAAGCGCCATCTAC”, the binding signal is 1.95 RPM ratio (pull-down/input).

For the sequence “GATGATTGTTCTCCCAGCTGATGAATTGTTTATCTCGAGTAAACAAATTTTCCTAATCTTTCTGTTCAAGCGCCATCTAC”, the binding signal is 2.68 RPM ratio (pull-down/input).

With “GATGATTGTTCTCCCAGCTGATGAATTTGCGGACTCGAGTAAACAAATTTTCCTAATCTTTCTGTTCAAGCGCCATCTAC”, the binding signal is 0.882 RPM ratio (pull-down/input).

“GATGATTGTTCTCCCAGCTGATGAATTCACCATATCGAGTAAACAAATTTTCCTAATCTTTCTGTTCAAGCGCCATCTAC”: the binding signal was 0.984 RPM ratio (pull-down/input).

Turning to “GATGATTGTTCTCCCAGCTGATGAATTAGTATTTTCGAGTAAACAAATTTTCCTAATCTTTCTGTTCAAGCGCCATCTAC”, the binding signal was 2.28 RPM ratio (pull-down/input).

Regarding “GATGATTGTTCTCCCAGCTGATGAATTAAAACGATCGAGTAAACAAATTTTCCTAATCTTTCTGTTCAAGCGCCATCTAC”, the binding signal was 0.959 RPM ratio (pull-down/input).

Regarding “GATGATTGTTCTCCCAGCTGATGAATTCAATTTGTCGAGTAAACAAATTTTCCTAATCTTTCTGTTCAAGCGCCATCTAC”, the binding signal was 1.07 RPM ratio (pull-down/input).

In the case of “GATGATTGTTCTCCCAGCTGATGAATTCCAGGGTTCGAGTAAACAAATTTTCCTAATCTTTCTGTTCAAGCGCCATCTAC”, the binding signal is 0.729 RPM ratio (pull-down/input).

As for “GATGATTGTTCTCCCAGCTGATGAATTGGCTTTCTCGAGTAAACAAATTTTCCTAATCTTTCTGTTCAAGCGCCATCTAC”, the binding signal was 0.862 RPM ratio (pull-down/input).

As for “GATGATTGTTCTCCCAGCTGATGAATTTTGTTAGTCGAGTAAACAAATTTTCCTAATCTTTCTGTTCAAGCGCCATCTAC”, the binding signal is 1.82 RPM ratio (pull-down/input).

On to “GATGATTGTTCTCCCAGCTGATGAATTGCATTTTTCGAGTAAACAAATTTTCCTAATCTTTCTGTTCAAGCGCCATCTAC”, for which the binding signal is 1.69 RPM ratio (pull-down/input).

As for “GATGATTGTTCTCCCAGCTGATGAATTCCTTTTATCGAGTAAACAAATTTTCCTAATCTTTCTGTTCAAGCGCCATCTAC”, the binding signal is 0.896 RPM ratio (pull-down/input).

Turning to “GATGATTGTTCTCCCAGCTGATGAATTATTGTGGTCGAGTAAACAAATTTTCCTAATCTTTCTGTTCAAGCGCCATCTAC”, the binding signal was 1.51 RPM ratio (pull-down/input).

In the case of “GATGATTGTTCTCCCAGCTGATGAATTATATTTGTCGAGTAAACAAATTTTCCTAATCTTTCTGTTCAAGCGCCATCTAC”, the binding signal was 2.29 RPM ratio (pull-down/input).

Take “GATGATTGTTCTCCCAGCTGATGAATTTACAATATCGAGTAAACAAATTTTCCTAATCTTTCTGTTCAAGCGCCATCTAC”: the binding signal was 1.63 RPM ratio (pull-down/input).

For the sequence “GATGATTGTTCTCCCAGCTGATGAATTTATTTTGTCGAGTAAACAAATTTTCCTAATCTTTCTGTTCAAGCGCCATCTAC”, the binding signal is 1.62 RPM ratio (pull-down/input).

Consider “GATGATTGTTCTCCCAGCTGATGAATTATTTTGTTCGAGTAAACAAATTTTCCTAATCTTTCTGTTCAAGCGCCATCTAC”, for which the binding signal is 1.32 RPM ratio (pull-down/input).

(Values after PMC12820563, “FoxP3 forms a head-to-head dimer in vivo and stabilizes its multimerization on adjacent microsatellites”.)
